Screening data as filed in PubChem BioAssay.
TDP1 cell noCPT – qHTS for Inhibitors of human tyrosyl-DNA phosphodiesterase 1 (TDP1): qHTS in cells in absence of CPT; DT40 Tdp1-/- hTDP1 cells, no CPT, ATP luminescence, 48 h; Potency, µM (doses to about 46.2 µM), usual class: inhibitors; 420,000 tested, 15% active; also: nearly all actives have a fitted effect of over 55% in size
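Readout: luminescence from CellTiter-Glo after 30 min in the dark at RT. Cells: DT40 Tdp1-/- with stable hTDP1, 400/well. Exposure: compounds alone, ≥48 hr, 37 °C.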
HT1080NT lethal – kills 2HG-producing HT-1080-NT fibrosarcoma cells; HT-1080-NT fibrosarcoma viability, CellTiter-Glo ATP luminescence, 48 h; Potency, µM (highest dose often 46.1 µM), hits mostly cytotoxic; 360,000 tested, 1.6% active; AID 686970;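 also: NT is the 2HG producing partner of a matched IDH1 knockdown line; nearly all actives have a fitted effect of over 55% in size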
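HT-1080-NT fibrosarcoma cells (2HG-overproducing), 750 cells/well in RPMI with 5% FBS, dosed after 2 h and incubated 48 h at 37C. CellTiter-Glo luminescence normalized to DMSO and no-cell wells; concentration-response curves fitted and classed.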
IL-1B inflam inh – inflammasome signaling inhibition, IL-1 beta readout; THP-1 LPS/ATP IL-1B secretion, AlphaLISA, 16 h; active compounds read low; activity change, % at 57.5 µM; 360,000 tested, 4.7% active; in the data active = activity change below about -50%; inconclusive = mostly about -30% to -49%
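Secreted IL-1B measured by AlphaLISA bead assay after 16 h compound exposure of THP-1 cells; compounds (final up to 57.5 uM) added 1 h before LPS (250 ng/mL) and ATP (1.25 mM) stimulation; lower signal means less secretion.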
TDP1 cell CPT – growth inhibition of DT40 Tdp1-/-;hTDP1 cells with camptothecin (screen for TDP1 inhibitors); chicken DT40 Tdp1-/-;hTDP1 cells + 20 nM CPT, ATP luminescence, 48 h; Potency, µM (highest dose often 46.2 µM), hits mostly inhibitors; 420,000 tested, 12% active; also: nearly all actives have a fitted effect of over 55% in size
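Chicken DT40 Tdp1-/- cells stably complemented with human TDP1 were seeded at 400 cells/well in medium containing 20 nM camptothecin, exposed to pin-transferred compounds, and grown at 37 °C for at least 48 hr. Viability was read as ATP luminescence.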
ELG1 repair inh – blocks ELG1-dependent DNA repair in HEK293T cells. HEK293T ELG1-luciferase reporter, luminescence, 16 h; DNA damage induced by 5-fluorouridine. 330,000 tested, 2.3% active. Potency, µM (titrated, usually from 46.1 µM), usual class: inhibitors; also: nearly all actives have a fitted effect of over 55% in size
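5-Fluorouridine DNA damage + compound/DMSO, 2,000 cells/well, 16 h, 37 °C/5% CO2. ONE-Glo, 30 min RT, luminescence. Readout = decrease in reporter signal.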
HT1080 IDH1KD tx – toxicity to HT-1080 IDH1 knockdown cells (counter line) | 360,000 tested, 2% active | HT-1080 IDH1 knockdown viability, ATP luminescence, 48 h | Potency, µM (titrated, usually from 46.1 µM), hits mostly cytotoxic
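IDH1KD HT-1080 cells, 750/well, RPMI + 5% FBS; compound pinned after 2 h settling; 48 h, 37 °C; CellTiter-Glo luminescence; % activity normalised to DMSO and no-cell wells; curves fitted, classed by r2 and efficacy.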
A number is an active result; – = inactive; ? = inconclusive; · = no result given. Sampled rows, rich in hits. Any-hit rate of the full collection: about 19%. Unless noted, calls follow the shape of the dose curve; as a rule, active = well fitted curve in the direction sought with a large enough effect; inconclusive = small, poorly fitted or top-dose-only effect, or another doubt; inactive = no such curve, though single readings can be large; an effect the other way counts as inactive or inconclusive.

SMILES | TDP1 cell noCPT | HT1080NT lethal | IL-1B inflam inh | TDP1 cell CPT | ELG1 repair inh | HT1080 IDH1KD tx
O=Cc1cc(N=Nc2ccccc2Cl)ccc1O | 4.1µM | ? | – | 21µM | ? | ?
COC(=O)c1ccc(NC(=O)CN(C)S(=O)(=O)c2ccc(Br)s2)cc1 | – | · | · | – | · | ·
Cc1ccnc(N2CCCC(C(=O)Nc3ccc(C)c(C)c3)C2)n1 (stereo not given) | ? | – | – | 9.2µM | – | –
Cc1ccc(NC(=O)CSCC(=O)NC2=NCCS2)cc1 | – | – | – | ? | – | –
Cc1cccc(OCc2nc(-c3cccnc3)no2)c1 | – | – | – | – | ? | –
CCN(CC)CCCNC(=S)N1CCN(c2nc(-c3ccc(F)cc3)cs2)CC1 | 6.5µM | 21µM | -58 | 15µM | – | 8.2µM
COc1ccc(NC(=O)C2(C)Cc3c(-c4ccc(N(C)C)cc4)ccnc3O2)cc1 (stereo not given) | ? | ? | – | 29µM | · | ?
CCCOc1ccc(-c2c(C(=O)N/N=C/c3ccncc3)nnn2-c2nonc2N)cc1 | – | ? | -54 | – | – | ?
Cc1ccc(N2CCN(C(=O)c3cc(C(=O)c4ccccc4C)c[nH]3)CC2)c(C)c1 | 23µM | – | ? | ? | ? | –
N#Cc1c(N)nc2c3c(sc(=N)c2c1N)NC(=O)CC3c1c(F)cccc1Cl (stereo not given) | 6.5µM | – | – | ? | – | –
Cc1cc(C)c(OCC(=O)Nc2ccccc2N2CCCCC2)c(C)c1 | ? | – | – | ? | – | –
COc1ccc(/C=N/NS(=O)(=O)c2ccccc2)cc1OS(=O)(=O)c1ccccc1 | – | – | – | – | – | –
C/C(=N\NC(=O)c1c(-c2ccccc2Cl)noc1C)c1cccc(NC(=O)C(C)C)c1 | 23µM | – | – | ? | ? | –
Cc1ccc(NC(=O)CN(C)C(=O)c2cc(-c3cccs3)nn2-c2ccccc2)cc1 | ? | – | -51.6 | ? | ? | –
Cc1ccc(OCc2nc(C#N)c(NCc3ccc4c(c3)OCO4)o2)cc1 | ? | – | -64 | ? | – | –
FC(F)(F)c1cnc(/C=C/Nc2ccccc2Cl)c(Cl)c1 | – | – | – | – | – | –
CCCCN(Cc1ccccc1)S(=O)(=O)c1cc(Br)cc2c1N(C(C)=O)C(C)C2 (stereo not given) | 13µM | ? | – | 16.4µM | ? | ?
Cc1noc(C)c1COc1ccccc1C(=O)N(C)Cc1ccc(F)cc1 | ? | – | – | ? | – | –
CCCc1nc(SC)ncc1C(=O)N1CCN(c2ccc(Cl)cc2)CC1 | 23µM | · | · | ? | · | ·
Cc1ccc(C(=O)N2CCN(Cc3cc(=O)n4nc(-c5ccccc5)sc4n3)CC2)cc1 | – | · | · | – | · | ·
CNC(=O)c1cc(NC(=O)N(CCC#N)CCN(C(=O)NC(Cc2ccccc2)C(=O)NC(CC(C)C)C(=O)NC)c2ccccc2)ccc1OC (stereo not given) | – | – | – | ? | · | –
CCN(CC)C(=O)C1=C(C)N(CCCN2CCCC2=O)C(=O)C(CC(=O)NCc2cccs2)C1 (stereo not given) | – | – | – | – | · | –
CCn1c(C)c(C2N3CC4(C)CN2CC(C)(C3)C4=O)c2ccccc21 (stereo not given) | – | · | · | – | · | ·
CCOC(=O)c1c(CN2CCN(CCO)CC2)n(-c2ccccc2)c2cc(Br)c(O)cc12 | 18µM | ? | -81 | ? | ? | 23µM
CCc1cccc(CC)c1NC(=S)NC(C)c1ccccc1 (stereo not given) | 23µM | – | – | – | – | –
SMILES | TDP1 cell noCPT | HT1080NT lethal | IL-1B inflam inh | TDP1 cell CPT | ELG1 repair inh | HT1080 IDH1KD tx
CCOc1ccc(CNC(=O)c2cc3c(=O)n(C)c4ccccc4c3s2)cc1 | 2.6µM | · | · | 9.2µM | · | ·
CCCCNC(=O)C1(C)CCN1C(=O)c1cncc(Br)c1 (stereo not given) | – | – | – | – | · | –
CC(=O)N1c2c(cc(Br)cc2S(=O)(=O)NCc2cccnc2)CC1C (stereo not given) | – | – | – | – | – | –
CCc1c(C(=O)Nc2ccc(S(=O)(=O)N3CCOCC3)cc2)csc1C | 18.4µM | – | – | 23.1µM | – | –
COc1cc([C@H]2c3[nH]c4ccccc4c3C[C@H]3C(=O)N4[C@@H](c5cc(OC)c(OC)c(OC)c5)c5[nH]c6ccccc6c5C[C@H]4C(=O)N23)cc(OC)c1OC | 2.9µM | 12µM | – | 4.6µM | – | 15µM
Cc1ccc(C)c(S(=O)(=O)N2CCN(C(=O)Cc3sc(C)nc3-c3ccc(F)cc3)CC2)c1 | ? | – | – | ? | · | –
COc1ccc(NC(=O)c2cc(C3CCCCN3C(=O)c3cc(F)ccc3C)on2)c(C)c1 (stereo not given) | 8.2µM | – | – | 11.6µM | · | –
O=C(NCCc1ccccc1)c1ccc(-c2ccc(F)c(F)c2)c2ccoc12 | 4.1µM | – | – | 16µM | · | –
O=C(O)C[C@H]1c2cc(C(F)(F)F)ccc2S(=O)(=O)N1Cc1ccccc1 | ? | – | – | ? | · | –
NNC(=O)c1cc2c(N3CCC(Cc4ccccc4)CC3)ncnc2s1 | 23µM | ? | – | 16µM | 23µM | ?
Cc1ccccc1-c1nc(CN2CCC(C(=O)NCCC3=CCCCC3)CC2)c(C)o1 | 18µM | – | -61 | 18µM | ? | –
C[C@]12C=CC(=O)C=C1CCC1C2C(=O)C[C@]2(C)C1CC[C@]2(O)C(=O)CO (stereo not given in full) | – | · | · | – | · | ·
CCCCc1ccc(NC(=O)Cn2cnc3c2c(=O)n(C)c(=O)n3C)cc1 | – | · | · | – | · | ·
CCOC(=O)CNC(=O)COc1coc(CN2CCN(Cc3ccccc3)CC2)cc1=O | – | – | – | – | – | –
CC(=O)NC(c1ccccc1)c1nc(-c2cccc(C#N)c2)cs1 (stereo not given) | ? | – | – | ? | · | –
CN(CCc1ccccc1)C(=O)c1[nH]c(C(F)(F)F)nc1-c1ccccc1 | – | – | – | – | · | –
COC(=O)c1c(NC(=O)c2nc(SCc3ccccc3C)ncc2Cl)sc2c1CCCC2 | – | · | · | – | · | ·
Nc1nc2ccccc2n1/N=C/c1ccc(Br)cc1 | 16.4µM | – | – | ? | ? | –
N#CCc1nc2ccc(S(=O)(=O)N3CCOCC3)cc2s1 | – | – | – | – | – | –
Clc1ccc(NN(Cc2ccncc2)c2ccc(Cl)cc2)cc1 | ? | ? | – | – | · | –
Cc1ccc(C2c3[nH]c4ccccc4c3CCN2C(=O)CSCc2ccc(F)cc2)cc1 (stereo not given) | 23µM | · | · | ? | · | ·
CN(Cc1ccco1)c1ccnc(-c2cccc(NS(C)(=O)=O)c2)n1 | – | · | · | ? | · | ·
CCCCS(=O)(=O)c1oc(-c2cccs2)nc1S(=O)(=O)c1ccc(F)cc1 | 0.58µM | · | · | 0.82µM | · | ·
O=C(NCc1ccccc1)c1cc(C2CCCN(C(=O)CCCc3ccccc3)C2)on1 (stereo not given) | 15µM | – | – | 15µM | · | –
